SMILES strings stand for the structures. Records with an inconclusive call do not appear. Activity calls are given as the source filed them. Unless noted, the call rests on the fitted dose curve; in most records, active means well fitted curve in the direction sought with a large enough effect; inconclusive means small, poorly fitted or top-dose-only effect, or another doubt; inactive means no such curve, though single readings can be large; an effect the other way counts as inactive or inconclusive.

A short description of assay [1]: Validation of Assay for Modulators of Lamin A Splicing (AID 1459; active means well fitted curve in the direction sought with a large enough effect in the signal ratio; the % refers to the signal ratio;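 further: cells exposed to compound for two days before reading; 0% is about no effect; ratio rise marks activators and ratio drop marks inhibitors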). The settings on record: Lamin A splicing dual RFP/GFP fluorescence reporter; series mostly up to 9.22 µM. Summed up: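 Splicing correction read as GFP (500-530 nm) over DsRed2 (575-640 nm) object intensity after 48 h compound exposure of reporter HeLa S3 clones (600 cells/well, 2% FBS medium); ancitabine and cycloheximide titrations, 0.5% DMSO as vehicle.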

The target in assay [2] is DNA repair nuclease/redox regulator APEX1 (Homo sapiens) (UniProt P27695). As to the kind of experiment: qHTS Validation Assay for Inhibitors of the Human Apurinic/apyrimidinic Endonuclease 1 (APE1) (AID 1705;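 further: TAMRA fluorescence gain over two minutes as APE1 cuts a quenched THF abasic duplex; on the % scale 0 is the no-effect control and ±100 the full control effect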). The settings on record: purified APE1 endonuclease activity, fluorescence, titration; series mostly up to 57.1 µM. A digest of the protocol:
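Activity read as rising fluorescence (598 nm emission, 525 nm excitation) from incision of a TAMRA/BHQ-2 duplex carrying a THF abasic site (50 nM). Compound and enzyme sat 15 min at RT before substrate start; signal change between first and third 60-s reads.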
(In qHTS, concentration-response curves come from the screen itself.)

Assay [3] can be described thus: Counterscreen for APE1 Inhibitors: Fluorescent Dye Displacement Validation Assay (AID 1707).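 Further: plate controls were ThO with dsDNA and no compound for no effect and ThO without dsDNA for full effect.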 As to conditions: fluorescent dye displacement from DNA; series mostly up to 57.1 µM. Summed up:
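Thiazole Orange displacement from dsDNA: 250 nM ThO with 50 nM TAMRA-labelled abasic-site (tetrahydrofuran) duplex in 50 mM Tris-HCl pH7.5, 50mM NaCl, 2 mM MgCl2, 0.01% Tween-20. Loss of endpoint fluorescence (ex 480 nm, em 540 nm) flags DNA binders.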
On the technique in general: The purpose of a counterscreen is to sort out artefacts and off-target activity.

Assay [4] addresses Endonuclease 4 (Escherichia coli (strain K12)) (UniProt P0A6C1). As to the kind of experiment: Counterscreen for APE1 Inhibitors: qHTS Validation Assay for Inhibitors of Endonuclease IV (AID 1708). Further: on the % scale 0 is the no-effect control and ±100 the full control effect. As to conditions: E. coli endonuclease IV, DNA cleavage fluorescence; series mostly up to 57.1 µM. A digest of the protocol:
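Cleavage of a quenched abasic-site DNA duplex (50 nM, 5'-TAMRA, 3'-BHQ-2) by 2 nM enzyme is followed as fluorescence increase. Compounds are preincubated with enzyme 15 min at room temperature before substrate addition.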

Assay [5] in a line: qHTS for differential inhibitors of proliferation of Plasmodium falciparum line 7G8 (AID 1815).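 Further: parasite growth measured after three days of incubation; plate controls were vehicle wells for no effect and reference inhibitor wells for full effect.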 As to conditions: Plasmodium falciparum 7G8 proliferation inhibition; series mostly up to 28.7 µM.
Assay [6] is described as follows: qHTS for differential inhibitors of proliferation of Plasmodium falciparum line GB4 (AID 1816).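 Further: parasite growth measured after 72 h incubation; 0% = vehicle DMSO and -100% = reference inhibitor.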 As to conditions: Potency: Plasmodium falciparum GB4 proliferation inhibition; series mostly up to 28.7 µM.
Assay [7] can be described thus: qHTS for differential inhibitors of proliferation of Plasmodium falciparum line 3D7 (AID 1876).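 Further: parasite growth measured after three days of culture; 0% = vehicle wells and -100% = reference inhibitor wells.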 As to conditions: P. falciparum 3D7 proliferation inhibition; series mostly up to 28.7 µM.
Assay [8] is described as follows: qHTS for differential inhibitors of proliferation of Plasmodium falciparum line D10 (AID 1877).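 Further: parasites grown with compound for 72 h before DNA staining; plate controls were vehicle wells for no effect and reference inhibitor wells for full effect.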 The settings on record: series mostly up to 28.7 µM.
The nature of assay [9]: qHTS Assay for Lipid Storage Modulators (AID 1519; calls by dose curve; on activity change, negative = inhibition: on the % scale 0 is the no-effect control and ±100 the full control effect). The settings on record: Drosophila S3 cells, BODIPY lipid droplet/cell ratio, laser cytometry, cells loaded with oleic acid. Summed up:
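Cells seeded at 5,000 per well were treated with compounds over a concentration series and loaded with oleic acid (400 uM, as added). Lipid droplet fluorescence (488 nm excitation, 500-530 nm channel) was read by laser-scanning cytometry and normalized to 20 uM Triacsin C.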

Assay [10] is described as follows: Cell Viability - LYMP2-012 (AID 982).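 Further: cellular ATP by luciferase luminescence where a drop means cytotoxicity; cells exposed to compound for one day before reading; 0% = DMSO only and full loss = 92 µM tetraoctylammonium bromide; nearly all actives have a fitted effect of over 55% in size.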 As to conditions: LYMP2-012 lymphoblastoid cell viability qHTS; series mostly up to 92.2 µM.
Assay [11] is described as follows: Cell Viability - LYMP2-014 (AID 983).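 Further: plate controls were DMSO only for no effect and 92 µM tetraoctylammonium bromide for full effect; nearly all actives have a fitted effect of over 50% in size.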 The settings on record: LYMP2-014 lymphoblastoid cells, viability qHTS; series mostly up to 92.2 µM. Summed up:
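Decrease in intracellular ATP after 24 hr treatment at 37 C, measured by luciferase luminescence, indicated cytotoxicity. Concentration-response data were fitted with the standard Hill equation to give AC50.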

Assay [12] in a line: Cell Viability - LYMP2-016 (AID 984).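 Further: cells exposed to compound for 24 hours at 37 °C; on the % scale 0 is the no-effect control and ±100 the full control effect; nearly all actives have a fitted effect of over 55% in size.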 The settings on record: LYMP2-016 lymphoblastoid cell viability, qHTS; series mostly up to 92.2 µM. A digest of the protocol: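 Cytotoxicity was scored by luminescent ATP content (CellTiter-Glo) after 24 h compound exposure at 37 C of a human lymphoblastoid line at 2500 cells/well. Concentration-response data were fitted to the Hill equation for AC50.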

The nature of assay [13]: Cell Viability - LYMP2-018 (AID 985).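 Further: compound exposure lasted 24 hr at 37 °C; plate controls were DMSO only for no effect and tetraoctylammonium bromide at 92 µM for full effect; nearly all actives have a fitted effect of over 50% in size.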 As to conditions: LYMP2-018 lymphoblastoid cells, viability (qHTS); series mostly up to 92.2 µM. Summed up: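 Acute cytotoxicity is scored as a concentration-dependent drop in intracellular ATP after 24 hr exposure of the lymphoblastoid line in complete culture medium, measured by luciferase luminescence. Potency is expressed as AC50 from Hill modelling.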

The nature of assay [14]: Cell Viability - LYMP2-022 (AID 987).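 Further: cells exposed to compound for 24 hr; 0% = DMSO alone and full effect = tetraoctylammonium bromide at 92 µM; nearly all actives have a fitted effect of over 55% in size.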 The settings on record: LYMP2-022 lymphoblastoid cell viability; series mostly up to 92.2 µM. A digest of the protocol:
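Acute toxicity in a human lymphoblastoid line is scored as decreased intracellular ATP after 24 hr compound treatment at 37 C. ATP is measured by CellTiter-Glo luminescence; curves are fitted with the Hill equation to give AC50.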

Assay [15] in a line: Cell Viability - LYMP2-024 (AID 988).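 Further: cells exposed to compound for 24 hr at 37 °C; plate controls were DMSO only for no effect and 92 µM tetraoctylammonium bromide for full effect; nearly all actives have a fitted effect of over 60% in size.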 As to conditions: LYMP2-024 lymphoblastoid cell viability; series mostly up to 92.2 µM. Summed up:
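Acute toxicity is measured as concentration-dependent loss of intracellular ATP in a human lymphoblastoid line treated 24 hours at 37 C. Luciferase luminescence quantifies ATP; AC50 values come from standard Hill-equation modelling.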

Assay [16] can be described thus: Cell Viability - LYMP2-026 (AID 989). Further: on the % scale 0 is the no-effect control and ±100 the full control effect; nearly all actives have a fitted effect of over 50% in size. As to conditions: LYMP2-026 lymphoblastoid cell viability, qHTS; series mostly up to 92.2 µM. Summed up:
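Concentration-dependent loss of intracellular ATP in human lymphoblastoid cells after 24 hr at 37 C, quantified by luciferase luminescence. AC50 derived from standard Hill equation.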

A short description of assay [17]: Cell Viability - LYMP1-002 - Assay at 24 hr (AID 993). Further: on the % scale 0 is the no-effect control and ±100 the full control effect. The settings on record: LYMP1-002 lymphoblastoid cells viability; series mostly up to 92.2 µM. Summed up:
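qHTS, LYMP1-002 lymphoblastoid, 24 h cpd, 37 C, CellTiter-Glo ATP luminescence; AC50 via Hill eq.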

Setting [18] is: measured here: cell count channel max response.
Setting [19] is: measured here: lipid channel max response.

DNA repair nuclease/redox regulator APEX1 (Homo sapiens), sequence (P27695 whole entry, looked up): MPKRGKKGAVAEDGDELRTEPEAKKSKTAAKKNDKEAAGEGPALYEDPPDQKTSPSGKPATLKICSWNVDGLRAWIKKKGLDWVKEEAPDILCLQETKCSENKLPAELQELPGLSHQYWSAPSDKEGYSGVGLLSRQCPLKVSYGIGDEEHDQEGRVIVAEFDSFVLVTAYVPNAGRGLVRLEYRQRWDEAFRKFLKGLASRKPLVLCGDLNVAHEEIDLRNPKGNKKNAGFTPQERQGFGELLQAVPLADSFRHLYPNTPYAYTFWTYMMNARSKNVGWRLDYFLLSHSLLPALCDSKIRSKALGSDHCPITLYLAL

As to `O=C(O)C1CCCN(CCC=C(c2ccccc2)c2ccccc2)C1` (configuration not stated), the outcome in assay [1], in assay [2], in assay [3] and in assay [4] was inactive. For the same compound, the Potency entry in assay [5], in [6], in assay [7] and in [8] was “inactive” throughout.

On to `COC(=O)Nc1nc2ccc(Sc3ccccc3)cc2[nH]1`, for which the activity change, negative = inhibition in assay [9] (at 57.5 µM (top of the series)) was 4.46% (inactive). The max response was -3.56% in [9] (setting [18]) and 3.98% in assay [9] (setting [19]).

In the case of `Oc1c(Cl)cc(Cl)c2cccnc12`, in [9] (at 57.5 µM (top of the series)), the activity change, negative = inhibition was -20.1% (inactive). The max response in assay [9] (setting [18]) is -11.5%; in [9] (setting [19]), -27.9%.

Consider `CN(Cc1cc(Br)cc(Br)c1N)C1CCCCC1`, for which, in assay [9] (at 57.5 µM (top of the series)), the activity change, negative = inhibition was -8.74% (inactive). Also, the max response is -7.97% in assay [9] (setting [18]) and -15.4% in assay [9] (setting [19]).

For `COc1ccc2c(c1)c(CC(=O)OCC(=O)O)c(C)n2C(=O)c1ccc(Cl)cc1`, the activity change, negative = inhibition in assay [9] (at 25.7 µM (top of the series)) is 1.43% (inactive). Besides, the max response in assay [9] (setting [18]) stood at 9.96%; in assay [9] (setting [19]), 10.1%.

With `CN1CCCC(n2nc(Cc3ccc(Cl)cc3)c3ccccc3c2=O)CC1` (configuration not stated), the activity change, negative = inhibition in [9] (at 57.5 µM (top of the series)) was 4.52% (inactive). Moreover, the max response in assay [9] (setting [18]) was -4.14%; in assay [9] (setting [19]), 2.11%.

For the compound `CC(C)NCC(O)c1ccc(NS(C)(=O)=O)cc1` (configuration not stated), the compound was called inactive in [1], in assay [2], in assay [3] and in assay [4]. Further, the Potency result in [5], in assay [6], in [7] and in [8] was “inactive” throughout.

`CN(C)CCc1c[nH]c2ccc(CS(=O)(=O)N3CCCC3)cc12`: the activity change, negative = inhibition in assay [9] (at 57.5 µM (top of the series)) was 5.82% (inactive). Also, the figures for the max response in assay [9] (setting [18]) and in [9] (setting [19]) were 19.2% and 27.5%, respectively.

On to `Nc1nc(=S)c2[nH]cnc2[nH]1`, for which, in assay [9] (at 57.5 µM (top of the series)), the activity change, negative = inhibition is 8.45% (inactive). Also, the values for the max response in assay [9] (setting [18]) and in [9] (setting [19]) were 14.3% and 28.9%, respectively.

As for `CNS(=O)(=O)Cc1ccc2[nH]cc(CCN(C)C)c2c1`, the activity change, negative = inhibition in [9] (at 57.5 µM (top of the series)) is 8.81% (inactive). The results for the max response in [9] (setting [18]) and in [9] (setting [19]) were 40% and 52.5%, respectively.

On to `COc1ccc(C(=O)CC(=O)c2ccc(C(C)(C)C)cc2)cc1`, for which the activity change, negative = inhibition in assay [9] (at 57.5 µM (top of the series)) is 1.96% (inactive). For the same compound, the figures for the max response in assay [9] (setting [18]) and in assay [9] (setting [19]) were -16.9% and -13.6%, respectively.

On to `NCCCC(O)(P(=O)(O)O)P(=O)(O)O`, for which, in assay [9] (at 57.5 µM (top of the series)), the activity change, negative = inhibition is 6.27% (inactive). Besides, the max response in assay [9] (setting [18]) was -1.05%; in assay [9] (setting [19]) it was 16.4%.

In the case of `NC(N)=NC(N)=NCCc1ccccc1`, the Potency result in assay [10], in [11], in assay [12], in assay [13], in assay [14] and in assay [15] was “inactive” each time. The Potency result in assay [16] and in [17] was “inactive” each time. For the same compound, the activity change, negative = inhibition in assay [9] (at 25.7 µM (top of the series)) was -0.801% (inactive). Further, the max response in assay [9] (setting [18]) was 4.96%; in assay [9] (setting [19]) it was 5.89%.
